Assay [1] in a line: blockers of polyQ-driven CASP3 activation – cell-based (AID 1583). Particulars: polyglutamine-induced caspase-3 activation, cell assay; stronger effect = higher value;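 tested at 10 µM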.
The nature of assay [2]: yeast 75Q aggregation reduction – 75Q-TubU reporter (AID 1593). Particulars: Yeast 75Q polyglutamine aggregation reporter.
Assay [3] is described as follows: restoration of touch response, mutant HTT neurons – whole organism, C. elegans mechanosensory neurons, N-terminal huntingtin (AID 1599). To be noted: C. elegans polyQ-huntingtin mechanosensory neurons, stronger effect = higher value.
Assay [4] can be described thus: blockers of cytochrome c efflux from mitochondria – biochemical, purified mitochondria (AID 1603).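 Further: mouse liver mitochondria challenged with calcium chloride; signal normalized to the plate average as 100%.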 Particulars: stronger effect = lower value.
The nature of assay [5]: polyglutamine aggregate formation blockers (AID 1604). Particulars: polyglutamine-induced protein aggregation inhibition assay; stronger effect = higher value; tested at 2.5 µM.
A short description of assay [6]: glutamate transport activators, MN-1 cells, MN-1 cell line (AID 1612).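 Further: tested at 1 µM final; 0% = mean of DMSO vehicle wells on each plate; positive means more glutamate uptake than control and negative means less.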 Particulars: MN-1 motor neuron cells, stronger effect = higher value.
Assay [7] can be described thus: GFP-Q80 aggregate reduction, neuronal-like cells, cell-based, NGF-treated PC12, GFPQ80 (AID 1614).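 Further: lower means fewer inclusions and 0 means no inclusions at all.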 Particulars: PC12 NGF-treated GFP-polyQ80 inclusion reduction.
Assay [8] is described as follows: 75Q-TubH aggregate inhibition, S. cerevisiae, yeast (AID 1616). To be noted: S. cerevisiae 75Q-TubH polyglutamine aggregation suppression; stronger effect = higher value.
Assay [9] can be described thus: compounds altering circadian rhythm period length – cell-based, LOPAC library, luminescence reporter (AID 2774).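 Further: values are relative to mean of DMSO wells on each plate.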 Particulars: circadian reporter cells, at 7 µM, actives lie on both sides.
Assay [10] can be described thus: P. berghei load reduction in hepatocytes – cell-based, HepG2, luciferase luminescence, HepG2 viability, primary screen (AID 624349; in the data active means parasite load remaining mostly below about 12%, no sharp cut-off; inactive means mostly above about 10%;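 further: 100% = mean of DMSO negative control wells on the same plate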). To be noted: P. berghei liver stage in HepG2, luciferase luminescence, concentration not given here; parasite load remaining: stronger effect = lower value; viability: measured here: HepG2 viability without parasites.
Assay [11] concerns Hepatitis C virus NS3 helicase. The assay can be described thus: blockers of NS3h binding to ssDNA – biochemical, fluorescence polarization, LOPAC1280 library, primary screen (AID 687035; in the data active means inhibition above about 37%). To be noted: Purified HCV NS3 helicase, Cy5-dT15 ssDNA binding fluorescence polarization; stronger effect = higher value; concentration not given here. (In general: In fluorescence polarisation assays a small probe gives low polarisation when free and higher when bound to something large.)

Assay [12] is described as follows: compounds altering Cy5-DNA-NS3h complex signal – biochemical, LOPAC1280, artefact control for HCV NS3 helicase inhibitor project (AID 687037). Particulars: Cy5-DNA-NS3h complex fluorescence interference counterscreen. A general note: A counterscreen serves to expose hits that act by an unwanted route or on another target.
Assay [13] concerns the target 6-phosphogluconate dehydrogenase, decarboxylating (Homo sapiens) (UniProt P52209). The assay can be described thus: inhibition of human phosphogluconate dehydrogenase – biochemical, recombinant enzyme, NADPH absorbance, primary screen (AID 1159550;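 active means at least 20% inhibition of 6-phosphogluconate dehydrogenase activity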). Particulars: recombinant 6PGD, NADPH absorbance 341 nm; at 10 µM; stronger effect = higher value.
For assay [14], the system named is Aerobactin synthetase IucA (Klebsiella pneumoniae). The assay can be described thus: inhibition of K. pneumoniae IucA enzyme – biochemical, Tocris library, absorbance (AID 1345561).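 Further: 100% = enzyme without compound and 0% = no enzyme.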 To be noted: purified IucA enzyme assay, absorbance (OD) read-out; stronger effect = lower value;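 tested at 8 µM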.
A short description of assay [15]: viability loss with induced miR-34 in A549 – imaging, A549 dox-inducible miR-34, nuclei and caspase counts, primary screen (AID 1347080;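 active means compounds whose cell count with miR-34 switched on is under 0.7 times the count with it off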). Particulars: A549 miR-34 inducible, Hoechst nuclei count, 48 h.
Assay [16] is described as follows: blockers of cellular phospholipid synthesis – cell-based, LOPAC library, screen 4, primary screen (AID 1347384). Particulars: animal cells, phospholipid biosynthesis inhibition screen; at 10 µM.
Assay [17] deals with Mitogen-activated protein kinase 7 (Homo sapiens) (UniProt Q13164). Put plainly: Gal4-ERK5 driven luciferase induction – cell-based, HTS, primary screen (AID 1508626;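 active means luciferase signal above three times the same-plate solvent-only control wells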;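 further: luciferase driven by Gal4-ERK5 fusion binding five Gal4 sites before minimal TATA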). Particulars: HeLa Gal4-ERK5 transactivation, 18 h, at 5 µM, stronger effect = higher value.
Sequence of Mitogen-activated protein kinase 7 (Homo sapiens) (Q13164 whole entry, looked up, the tested form may be a part): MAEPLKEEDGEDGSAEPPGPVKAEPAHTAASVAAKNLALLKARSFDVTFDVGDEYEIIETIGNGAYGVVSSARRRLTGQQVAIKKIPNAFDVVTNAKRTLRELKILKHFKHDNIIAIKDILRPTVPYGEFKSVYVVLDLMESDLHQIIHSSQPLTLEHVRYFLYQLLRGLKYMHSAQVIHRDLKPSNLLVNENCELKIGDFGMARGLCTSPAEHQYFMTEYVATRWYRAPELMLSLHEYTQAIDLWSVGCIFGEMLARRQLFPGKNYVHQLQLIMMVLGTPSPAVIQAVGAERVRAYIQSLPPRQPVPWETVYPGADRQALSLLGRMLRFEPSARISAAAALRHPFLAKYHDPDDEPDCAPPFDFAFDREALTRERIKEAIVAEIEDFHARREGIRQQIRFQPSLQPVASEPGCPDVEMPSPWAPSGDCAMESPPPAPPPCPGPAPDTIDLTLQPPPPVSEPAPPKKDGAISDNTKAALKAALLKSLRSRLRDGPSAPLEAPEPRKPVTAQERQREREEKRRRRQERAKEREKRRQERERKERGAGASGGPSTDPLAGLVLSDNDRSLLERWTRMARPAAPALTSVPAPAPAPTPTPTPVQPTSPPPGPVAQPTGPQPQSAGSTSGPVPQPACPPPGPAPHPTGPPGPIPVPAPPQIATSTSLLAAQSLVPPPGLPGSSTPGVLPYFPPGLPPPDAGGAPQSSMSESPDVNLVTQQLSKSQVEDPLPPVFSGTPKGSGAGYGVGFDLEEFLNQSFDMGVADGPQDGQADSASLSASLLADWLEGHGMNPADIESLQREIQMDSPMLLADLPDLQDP
Assay [18] can be described thus: galactose survival enhancers in mitochondrial complex I cybrids – cell-based, galactose medium, ATP luminescence, primary screen (AID 1645843;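 active means z-score of at least 1.8 in each of two replicates, scored against plate mean and spread of sample wells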;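 further: positive z means more ATP and so rescue of galactose-driven cybrid death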). To be noted: complex I mutant cybrid cells, 72 h, stronger effect = higher value.
The target in assay [19] is ATP-dependent translocase ABCB1 (Homo sapiens) (UniProt P08183). Put plainly: P-glycoprotein substrate transport blockade – cell-based (AID 377; in the data active means fluorescence slope change above about 50%). To be noted: MDR1-expressing cells, fluorescent substrate accumulation slope; stronger effect = higher value; concentration not given here.
Sequence of ATP-dependent translocase ABCB1 (Homo sapiens) (P08183 whole entry, looked up): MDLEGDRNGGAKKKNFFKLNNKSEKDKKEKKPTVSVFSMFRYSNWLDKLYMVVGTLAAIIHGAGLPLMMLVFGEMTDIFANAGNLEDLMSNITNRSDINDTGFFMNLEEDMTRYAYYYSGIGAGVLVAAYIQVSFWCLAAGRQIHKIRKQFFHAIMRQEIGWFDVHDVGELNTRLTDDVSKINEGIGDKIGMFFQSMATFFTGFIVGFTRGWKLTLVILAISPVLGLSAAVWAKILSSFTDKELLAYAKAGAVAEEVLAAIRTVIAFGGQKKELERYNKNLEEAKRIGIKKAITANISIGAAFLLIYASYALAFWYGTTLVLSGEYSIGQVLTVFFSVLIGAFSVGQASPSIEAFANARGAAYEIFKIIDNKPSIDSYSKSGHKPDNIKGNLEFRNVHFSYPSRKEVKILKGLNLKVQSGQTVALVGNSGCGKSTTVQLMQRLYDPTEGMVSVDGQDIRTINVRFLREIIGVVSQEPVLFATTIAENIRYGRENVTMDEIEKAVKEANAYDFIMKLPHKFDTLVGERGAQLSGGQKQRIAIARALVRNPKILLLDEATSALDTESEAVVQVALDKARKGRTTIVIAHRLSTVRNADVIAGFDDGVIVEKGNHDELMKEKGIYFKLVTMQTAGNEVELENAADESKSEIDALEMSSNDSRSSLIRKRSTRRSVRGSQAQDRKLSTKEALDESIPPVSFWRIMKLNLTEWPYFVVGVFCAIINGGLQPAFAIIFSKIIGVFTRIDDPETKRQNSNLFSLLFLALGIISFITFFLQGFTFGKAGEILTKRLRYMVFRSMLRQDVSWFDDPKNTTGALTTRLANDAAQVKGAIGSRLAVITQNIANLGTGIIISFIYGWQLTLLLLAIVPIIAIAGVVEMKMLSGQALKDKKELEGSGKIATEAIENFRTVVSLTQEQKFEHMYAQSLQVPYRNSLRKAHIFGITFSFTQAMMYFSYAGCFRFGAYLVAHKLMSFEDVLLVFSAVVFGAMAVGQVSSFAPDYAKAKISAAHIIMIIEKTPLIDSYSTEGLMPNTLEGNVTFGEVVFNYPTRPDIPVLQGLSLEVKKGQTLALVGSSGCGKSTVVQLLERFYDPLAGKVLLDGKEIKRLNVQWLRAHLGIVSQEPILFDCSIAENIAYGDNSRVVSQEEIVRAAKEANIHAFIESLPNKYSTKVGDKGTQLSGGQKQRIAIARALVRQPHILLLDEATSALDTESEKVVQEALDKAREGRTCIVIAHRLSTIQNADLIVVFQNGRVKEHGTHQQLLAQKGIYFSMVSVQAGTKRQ
Assay [20] in a line: compounds altering viability of human ES cells (AID 493140).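 Further: cells exposed to compounds for four days before counting.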 To be noted: human embryonic stem cell survival screen; stronger effect = higher value.
Assay [21] is described as follows: MELAS cybrid and Rieske KO viability enhancers – cell-based, MELAS cybrids, Rieske KO mouse fibroblasts, CellTiter-Glo, primary screen (AID 1508586;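 active means mean z-score across replicates of 1.96 or higher in either the MELAS or the Rieske mutant cell line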;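 further: z relative to plate mean and SD of compound and empty wells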). To be noted: low glucose.
Assay [22] concerns the target NAD(+) hydrolase SARM1 (Homo sapiens) (UniProt Q6SZW1). The assay can be described thus: blocking NAD cleavage by SARM1 SAM-TIR – cell lysate, NAD-Glo luminescence (AID 1508614;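 active means compound whose remaining NAD level is above about 45 nM, limit read from the data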). Particulars: SAM-TIR HEK293T lysate NADase, at 1 µM, stronger effect = higher value.
[23] abbreviates: stronger effect = lower value, cell number ratio, induced over uninduced.
Setting [24] is: measured here: relative caspase fold change +Dox/-Dox.
The mark [25] stands for this setting: measured here: total cells with miR-34 induction, stronger effect = lower value.
Where [26] appears, read: measured here: total cells without miR-34 induction.

One may read the inhibition as the relative decrease from the control value, in per cent. A word on the viability: it is the share of living cells, or the viability signal relative to a control. As a reminder, the remaining activity is what remains of the control signal, in per cent.

Each structure is given as a SMILES string. Where “and” joins values, the source holds several entries; their conditions need not be identical. Equal entries are not always repeated. Records with an inconclusive call do not appear. For some assays here: Measured potencies and affinities stand elsewhere. Calls of active or inactive are those of the source. Unless noted, how the calls were made is not given here.

Sequence of 6-phosphogluconate dehydrogenase, decarboxylating (Homo sapiens) (P52209 whole entry, looked up): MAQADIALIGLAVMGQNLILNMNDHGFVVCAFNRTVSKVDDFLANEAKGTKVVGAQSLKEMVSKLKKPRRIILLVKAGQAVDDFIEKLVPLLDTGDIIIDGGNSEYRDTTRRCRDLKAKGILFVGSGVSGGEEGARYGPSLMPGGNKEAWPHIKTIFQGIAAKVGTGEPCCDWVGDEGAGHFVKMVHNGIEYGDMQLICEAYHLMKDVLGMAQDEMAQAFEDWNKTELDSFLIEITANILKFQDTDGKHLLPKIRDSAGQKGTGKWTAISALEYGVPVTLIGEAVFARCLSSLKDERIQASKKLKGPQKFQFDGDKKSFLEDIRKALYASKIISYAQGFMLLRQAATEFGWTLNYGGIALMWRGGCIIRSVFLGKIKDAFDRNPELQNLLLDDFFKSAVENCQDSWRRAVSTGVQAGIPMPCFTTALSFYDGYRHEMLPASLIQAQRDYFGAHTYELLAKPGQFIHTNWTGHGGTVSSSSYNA
Sequence of NAD(+) hydrolase SARM1 (Homo sapiens) (Q6SZW1 whole entry, looked up): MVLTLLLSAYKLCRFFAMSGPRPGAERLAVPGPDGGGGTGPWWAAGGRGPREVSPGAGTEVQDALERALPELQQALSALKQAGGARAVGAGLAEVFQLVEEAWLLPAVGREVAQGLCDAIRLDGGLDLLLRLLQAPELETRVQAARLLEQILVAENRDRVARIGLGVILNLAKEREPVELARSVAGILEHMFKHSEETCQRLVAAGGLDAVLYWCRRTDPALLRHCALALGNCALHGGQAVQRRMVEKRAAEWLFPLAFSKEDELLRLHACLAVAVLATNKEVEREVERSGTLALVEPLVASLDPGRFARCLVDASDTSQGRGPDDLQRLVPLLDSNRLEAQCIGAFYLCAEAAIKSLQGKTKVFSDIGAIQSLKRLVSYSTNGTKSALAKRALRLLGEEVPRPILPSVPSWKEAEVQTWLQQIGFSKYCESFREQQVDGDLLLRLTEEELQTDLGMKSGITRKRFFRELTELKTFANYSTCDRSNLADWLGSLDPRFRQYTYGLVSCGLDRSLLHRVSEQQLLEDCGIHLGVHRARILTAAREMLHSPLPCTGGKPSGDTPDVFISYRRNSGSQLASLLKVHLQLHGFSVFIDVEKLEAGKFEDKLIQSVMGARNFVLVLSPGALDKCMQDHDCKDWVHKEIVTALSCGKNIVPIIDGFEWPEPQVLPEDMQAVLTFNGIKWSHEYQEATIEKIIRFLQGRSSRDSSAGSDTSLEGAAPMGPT

Turning to `O=C(O)c1cc(=O)c2ccccc2[nH]1`, the inhibition in assay [1] was -5.47%; in assay [11], -6% (inactive); in [13] it was 9.19% (inactive). In [2], this compound registered a score of 1.02. The compound also displayed a rescue above control in assay [3] of 12.3. Moreover, the cytochrome c release ratio in [4] was determined as 0.92. In assay [5], this compound yielded an inhibition of aggregation of 69.7%. Besides, the glutamate uptake change in assay [6] is -1.73%. Moreover, the inclusion score in [7] amounted to 2. In addition, in [8], the aggregation suppression score stood at 0.981. Moreover, in assay [9], the period change was 0.025 h (inactive). In [10], the parasite load remaining was 196% (inactive). In assay [10], the viability came out at 68.4%. The fluorescence ratio (interference) in assay [12] was 1 (inactive). In addition, the remaining activity in [14] was 94.6% (inactive). Also, the fold change in assay [15] (setting [23]) was 1.09 (inactive) and 0.962 (inactive); in [15] (setting [24]), 0.635 and 0.733. Further, the cell count was 10600 and 8100 in [15] (setting [25]); 9680 and 8420 in assay [15] (setting [26]). Also, the compound was called inactive in [16]. Besides, the luciferase signal in assay [17] was 40 AU (inactive). For the same compound, the z-score in assay [18] is 0.335 (inactive) and 0.005 (inactive).

On to `CC(C)C[C@H]1C(=O)N2CCC[C@H]2[C@]2(O)O[C@](NC(=O)[C@@H]3C=C4c5cccc6[nH]c(Br)c(c56)C[C@H]4N(C)C3)(C(C)C)C(=O)N12`, for which the fluorescence slope change in assay [19] was 115% (active). Also, the period change in assay [9] was 0.365 h (inactive). Also, in assay [20], the survival was 29.8 (inactive). Also, the parasite load remaining in assay [10] is 105% (inactive). In addition, the viability in [10] was found to be 88.9%. For the same compound, the values for the inhibition in assay [11] and in [13] were 2% (inactive) and -9.44% (inactive), respectively. Moreover, the fluorescence ratio (interference) in assay [12] is 0.9 (inactive). For the same compound, in assay [14], the remaining activity was 93.8% (inactive). Further, the fold change is 1.36 (inactive) and 1.09 (inactive) in assay [15] (setting [23]); 1.68 and 0.668 in [15] (setting [24]). Moreover, the cell count in assay [15] (setting [25]) was 5460 and 4760; in [15] (setting [26]), 4010 and 4360. Besides, in assay [16], the compound was called inactive. For the same compound, the z-score in [21] (MELAS cybrid survival, CellTiter-Glo 48 h, stronger effect = higher value) was -0.164 (inactive); in assay [21] (Rieske KO mouse fibroblast survival, CellTiter-Glo 72 h), -0.261; in [18] it was -1.32 (inactive) and -1.22 (inactive). The remaining NAD in [22] was 10 nM (inactive). Moreover, the luciferase signal in assay [17] was 200 AU (inactive).

For the origin of these results see PubChem BioAssay.
